Assay results as given in PubChem BioAssay (NCI).
Compounds without any hit were thinned out: in the full panel of roughly 79,000, 15% have a hit. No stated cut-off is given here; in the data, active means growth inhibition above about 70%; inactive means the rest.

Key:
[1] = NCI Yeast Anticancer Drug Screen. Data for the rad50 strain (AID 155);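 further: 0% = growth of vehicle-only cultures of the same strain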; settings: S. cerevisiae rad50 strain growth inhibition; at 50.0 µM; hits give high values
Summary of the method: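 DNA repair mutant yeast, compound exposure, growth read-out; inhibition is taken relative to vehicle.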

[2] = NCI Yeast Anticancer Drug Screen. Data for the mec2-1 strain (AID 157); settings: S. cerevisiae mec2-1 strain, at 50.0 µM, hits give high values
Summary of the method: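 Test agents were screened against the mec2-1 yeast strain, with defined DNA repair or cell cycle alteration. Growth was scored as inhibition against vehicle-only controls.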

[3] = NCI Yeast Anticancer Drug Screen. Data for the sgs1 mgt1 strain (AID 161);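 further: 0% = growth of cultures given vehicle only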; settings: S. cerevisiae sgs1 mgt1 strain, at 50.0 µM, hits give high values
Summary of the method: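 Genetically altered yeast, compound exposure, growth inhibition relative to vehicle.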

[4] = NCI Yeast Anticancer Drug Screen. Data for the cln2 rad14 strain (AID 165);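 further: 0% = growth equal to vehicle treated cultures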; settings: S. cerevisiae cln2 rad14 strain, at 50.0 µM, hits give high values
Summary of the method: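 Growth of compound-exposed yeast (cln2 rad14 genotype) measured and expressed as inhibition relative to vehicle.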

[5] = NCI Yeast Anticancer Drug Screen. Data for the bub3 strain (AID 167); settings: S. cerevisiae bub3 mutant strain, at 50.0 µM, hits give high values
Summary of the method: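 In this screen, a yeast mutant lacking normal mitotic checkpoint function is challenged with compound. Relative growth versus vehicle gives the inhibition value.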

[6] = NCI Yeast Anticancer Drug Screen. Data for the mlh1 rad18 strain (AID 175); settings: S. cerevisiae mlh1 rad18 strain growth inhibition; at 50.0 µM; hits give high values
Summary of the method: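 In this whole-cell yeast screen, a strain with altered DNA damage repair is challenged with compound, and its growth is measured against matched vehicle-treated controls.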

Measured: growth inhibition

O=C(/C=C\c1ccc(O)cc1)c1ccccc1
inactive: [1] 15.9% | [2] -14.3% | [3] 45.9% | [4] 8.6% | [5] 29.6% | [6] 14.1%

Nc1nc2c(c(-c3nc(N)nc4c3CCc3ccccc3-4)n1)CCc1ccccc1-2
inactive: [1] -0.5% | [2] -12.6% | [3] -25.1% | [4] 3.05% | [5] -20.5% | [6] 2.9%

Sc1ccc(Nc2c3ccccc3nc3ccccc23)cc1
inactive: [1] 28.4% | [2] 33.6% | [3] 14.9% | [4] 7.3% | [5] 25.6% | [6] 54.6%

NC(=S)NN=C1CCCC1
inactive: [1] 2.2% | [2] -5.8% | [3] 4.75% | [4] -19.6% | [5] -2.45% | [6] 7.75%

CC(C)CCOC(=O)c1ccccc1
inactive: [1] -7.2% | [2] -22.5% | [3] -34.1% | [4] -68.9% | [5] -29.1% | [6] -22.9%

O=c1cc(-c2ccccc2)[nH]c2c1CCCC2
inactive: [1] -17.8% | [2] -21.4% | [3] -12.2% | [4] -23.8% | [5] 0.95% | [6] -3.5%

O=S(=O)(O)C(Nc1ccccc1)c1ccccc1 (centres undefined)
inactive: [1] -4.35% | [2] -27.7% | [3] 9.5% | [4] -0.25% | [5] 16% | [6] -11.6%

O=C(N/N=C\c1cc(Br)cc(Br)c1O)N/N=C/c1cc(Br)cc(Br)c1O
inactive: [1] 41.4% | [2] 10.2% | [3] 43% | [4] 21.9% | [5] 39% | [6] 33.2%

O=C(O)c1ccnc(Br)c1
inactive: [1] -3.05% | [2] -0.05% | [3] -31.1% | [4] 11.7% | [5] -27.3% | [6] -14.2%

C=CC(=O)OCCCCCCCC
inactive: [1] 5.4% | [2] -14.3% | [3] -29.4% | [4] -34.5% | [5] 2.4% | [6] 2.85%

O=[N+]([O-])c1cccc(C(F)(F)F)c1
inactive: [1] -3.9% | [2] -12.1% | [3] -9.1% | [4] -23.9% | [5] 34.3% | [6] -9.85%

CC1CC(O)CC(C)(C)C1 (centres undefined)
inactive: [1] 5.55% | [2] -10.1% | [3] 1.35% | [4] -25.4% | [5] 2.2% | [6] -4.25%

c1ccc(/C(=N\N=C(/c2ccccc2)c2cccs2)c2cccs2)cc1
inactive: [1] 18.3% | [2] -23.1% | [3] 25.7% | [4] -2.8% | [5] 23.6% | [6] 10.6%

COC(=O)c1ccccc1N(C)C
inactive: [1] 0.55% | [2] -11.2% | [3] -3.8% | [4] 2.4% | [5] 2.65% | [6] 0.9%

CCCC(=O)c1cc(C)ccc1OC
inactive: [1] -2.15% | [2] 0.15% | [3] -9.85% | [4] -22.6% | [5] 6.6% | [6] -3.2%

S=c1[nH]ccn1-c1ccccc1Cl
inactive: [1] -17.8% | [2] -17.2% | [3] -17.6% | [4] -29.1% | [5] -10.4% | [6] -2.1%

CC(=O)Nc1cccc(NC(C)=O)n1
inactive: [1] 6.25% | [2] 10.8% | [3] 1.25% | [4] -5% | [5] 7.8% | [6] 6.1%

CNC(=S)NC(C)(C)C
inactive: [1] -14% | [2] -17.3% | [3] -20.6% | [4] -29.2% | [5] -18.8% | [6] -20%

Oc1ccc(N=Nc2ccc(Br)cc2)c(O)c1
inactive: [1] 4.15% | [2] 31.3% | [3] 30.2% | [4] -20.1% | [5] 33.6% | [6] 22.8%

O=C(O)c1cc([N+](=O)[O-])ccc1Cl
inactive: [1] 27.9% | [2] 11.2% | [3] 7.15% | [4] 21% | [5] 21.9% | [6] 34.4%

CN(C)CCN(Cc1ccccc1)c1ccccc1
inactive: [1] -16.1% | [2] -41.6% | [3] -13.6% | [4] -10.7% | [5] -20.8% | [6] -12%

O=C(O)c1ccc(S(=O)(=O)O)cc1
inactive: [1] 8.55% | [2] 11.8% | [3] 0.45% | [4] -12.4% | [5] 18.5% | [6] 12.5%

COc1ccc(-c2cc(-c3cc(-c4ccc(OC)cc4)nc(N)n3)nc(N)n2)cc1
inactive: [1] -13% | [2] 4.45% | [3] -20.8% | [4] -2.65% | [5] -2.65% | [6] 9.8%

CCS(=O)(=O)CCCl
inactive: [1] 12.2% | [2] -5.1% | [3] 2.3% | [4] 5.9% | [5] 0.95% | [6] 5.85%

CC(=O)OCC1=CC2OC(=O)C3=COC(OC4OC(CO)C(O)C(O)C4O)C1C32 (centres undefined)
inactive: [1] 11.6% | [2] -3.55% | [3] 10.3% | [4] 13.4% | [5] 16.6% | [6] -51.6%

COc1cc(C(=O)NC(=S)Nc2ccc3ccccc3c2)cc(OC)c1OC
inactive: [1] 11.3% | [2] 2.6% | [3] 6.25% | [4] -6.15% | [5] -3.4% | [6] 13.1%

C#CCSc1nnnn1-c1ccc(Br)c(C)c1
inactive: [1] 14.8% | [2] 1.3% | [3] 34.5% | [4] 22.3% | [5] 32.6% | [6] 7.1%

[O-][N+](=Nc1cccc(Cl)c1)c1cccc(Cl)c1
inactive: [1] 19.7% | [2] -30.9% | [3] 24.9% | [4] 16.1% | [5] 21.2% | [6] 15.1%

O=c1c2ccccc2c(Br)c(Br)c2ccccc12
inactive: [1] 11.4% | [2] -12.4% | [3] 15.6% | [4] 3.3% | [5] 9.15% | [6] 27.4%

CCOC(=O)/C(=C/c1ccc(OC)cc1)N(CC)CC
inactive: [1] -45.8% | [2] -22.7% | [3] -17.4% | [4] 0.5% | [5] -19.1% | [6] -20.4%

Cc1nc2c(ccc3ccccc32)s1
inactive: [1] 10.4% | [2] -5.35% | [3] 22.7% | [4] 6.45% | [5] 3.5% | [6] 15.4%

O=C(O)CCCC(=O)O
inactive: [1] -36.5% | [2] -0.7% | [3] -22.6% | [4] -21.4% | [5] -51.6% | [6] 4.5%

CCCCCCCCCCCCCCCCC1CC(=O)OC1=O (centres undefined)
inactive: [1] -4.35% | [2] -12.2% | [3] 5.9% | [4] 4.3% | [5] -11.3% | [6] 4.55%

c1ccc(CN2COc3c(ccc4c3OCN(Cc3ccccc3)C4)C2)cc1
inactive: [1] 7.4% | [2] 20.8% | [3] 23.1% | [4] -22.7% | [5] 9.7% | [6] 8.3%

CC[N+](C)(CC)CCO
inactive: [1] 13.7% | [2] -3.8% | [3] 4.4% | [4] 10.7% | [5] 2.9% | [6] 5.05%

O=C(O)COCC(=O)O
inactive: [1] 34.1% | [2] -15.2% | [3] -11.4% | [4] -53.2% | [5] 5.85% | [6] 4.75%

CC(=Nc1ccccc1)C1=C(O)C(Cc2cccc(F)c2)NC1=O (centres undefined)
inactive: [1] 5.3% | [2] 4.35% | [3] 13.6% | [4] 2.3% | [5] -2.5% | [6] -22%

CCC(C#N)(CC)c1ccccc1
inactive: [1] 16% | [2] 13.4% | [3] 11.1% | [4] 12.7% | [5] -3.2% | [6] 36.3%

CCOC(=O)C(O)C(O)C(=O)OCC (centres undefined)
inactive: [1] 21.4% | [2] -15.8% | [3] -29.3% | [4] -16.7% | [5] -2.85% | [6] 7.85%

CCNCCCCNCCCCNCCCCNCCCCNCC
inactive: [1] -16.6% | [2] 4.25% | [3] -6.1% | [4] 11.2% | [5] 3.95% | [6] 6.7%

CC1=C(/C=C/C(C)=C/C=C/C(C)=C/CO)C(C)(C)CCC1
inactive: [1] 14.8% | [2] 4.45% | [3] -3.15% | [4] 10.7% | [5] -42.2% | [6] 6.55%

O=C(O)CCC(NC(=O)OCc1ccccc1)C(=O)O (centres undefined)
inactive: [1] -4.05% | [2] 2.55% | [3] -8.45% | [4] 9.55% | [5] -21.2% | [6] -5.15%

COc1ccc(C(C)C=O)cc1 (centres undefined)
inactive: [1] 5.55% | [2] -14.8% | [3] -30.3% | [4] -51.5% | [5] -27.9% | [6] 2.3%

Cc1ccncc1C(N)=O
inactive: [1] -1.4% | [2] -2.8% | [3] -9.55% | [4] -0.85% | [5] -11% | [6] 3.3%
